# TGFb SMAD3 inh: TGF-b pathway inhibition; HepG2 CAGA-GFP TGF-b/SMAD3 reporter, GFP fluorescence, 18 h; TGF-beta stimulated, 500 pg/mL final; 410,000 compounds, 1.2% hits; Potency, µM (doses to about 46.1 µM), for the others: top-dose activity, negative = inhibition, most hits filed as inhibitors; note: potency is the fitted concentration of half-maximal effect; % is set by controls: 0 for no effect and ±100 for the full control effect; nearly all actives have a fitted effect of over 65% in size
#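 Read-out: total well GFP (ex488/em500-530) summed from mean per-cell fluorescence. Cells: HEPG2 CAGA-GFP, 1% FBS DMEM, 18 h at 37 degrees C with 500 pg/mL final TGF-beta. Unstimulated wells served as the full-inhibition control; stimulated DMSO wells = 0%.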
# HepG2 viability: kills HepG2 cells in TGF-b inhibitor counter-screen | HepG2 CAGA-GFP viability, ATP luminescence, 18 h | Potency, µM (series often up to 46.1 µM), inactives show at the highest dose activity change, negative = cytotoxicity, hits mostly cytotoxic | 410,000 compounds, 0.76% hits; note: potency is the fitted concentration of half-maximal effect
#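 HepG2 CAGA-GFP cells (1000/well, DMEM with 1% FBS) received compound, then TGF-beta at 500 pg/mL final, and were incubated 18 hours at 37 degrees C. Viability was read by CellTiter-Glo luminescence. Media-only wells were set as complete cell-killing and DMSO as no toxicity.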
# DT40 TDP1 CPT: growth inhibition of DT40 Tdp1-/-;hTDP1 cells with camptothecin (screen for TDP1 inhibitors); chicken DT40 Tdp1-/-;hTDP1 cells + 20 nM CPT, ATP luminescence, 48 h; Potency, µM (series often up to 46.2 µM), inactives show at the top dose activity change, negative = growth inhibition, most hits filed as inhibitors; 420,000 compounds, 12% hits; note: potency is the fitted concentration of half-maximal effect; % is set by controls: 0 for no effect and ±100 for the full control effect; nearly all actives have a fitted effect of over 55% in size
#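 Chicken DT40 Tdp1-/- cells stably complemented with human TDP1 were seeded at 400 cells/well in medium containing 20 nM camptothecin, exposed to pin-transferred compounds, and grown at 37 °C for at least 48 hr. Viability was read as ATP luminescence.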
# DT40 TDP1 no CPT: qHTS for Inhibitors of human tyrosyl-DNA phosphodiesterase 1 (TDP1): qHTS in cells in absence of CPT; DT40 Tdp1-/- hTDP1 cells, no CPT, ATP luminescence, 48 h; Potency, µM (highest dose often 46.2 µM), inactives show at the top dose activity change, negative = growth inhibition, actives largely listed as inhibitors; 420,000 compounds, 15% hits; note: potency is the fitted concentration of half-maximal effect; % is set by controls: 0 for no effect and ±100 for the full control effect; nearly all actives have a fitted effect of over 55% in size
#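 DT40 Tdp1-/-;hTDP1 cells, no CPT (DMSO vehicle only), 400 cells/well; compounds pin-transferred; ≥48 hr, 37 °C; CellTiter-Glo 30 min RT dark, luminescence read.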
# TDP1 block: blocks human tyrosyl-DNA phosphodiesterase 1; Q9NUW8; recombinant TDP1, AlphaScreen DNA substrate cleavage; Potency, µM (top dose mostly 130 µM), inactives show top-dose activity change, negative = inhibition, hits mostly inhibitors; 350,000 compounds, 0.28% hits; note: potency is the fitted concentration of half-maximal effect; % is set by controls: 0 for no effect and ±100 for the full control effect; nearly all actives have a fitted effect of over 40% in size
# Target sequence (Q9NUW8 whole entry, looked up): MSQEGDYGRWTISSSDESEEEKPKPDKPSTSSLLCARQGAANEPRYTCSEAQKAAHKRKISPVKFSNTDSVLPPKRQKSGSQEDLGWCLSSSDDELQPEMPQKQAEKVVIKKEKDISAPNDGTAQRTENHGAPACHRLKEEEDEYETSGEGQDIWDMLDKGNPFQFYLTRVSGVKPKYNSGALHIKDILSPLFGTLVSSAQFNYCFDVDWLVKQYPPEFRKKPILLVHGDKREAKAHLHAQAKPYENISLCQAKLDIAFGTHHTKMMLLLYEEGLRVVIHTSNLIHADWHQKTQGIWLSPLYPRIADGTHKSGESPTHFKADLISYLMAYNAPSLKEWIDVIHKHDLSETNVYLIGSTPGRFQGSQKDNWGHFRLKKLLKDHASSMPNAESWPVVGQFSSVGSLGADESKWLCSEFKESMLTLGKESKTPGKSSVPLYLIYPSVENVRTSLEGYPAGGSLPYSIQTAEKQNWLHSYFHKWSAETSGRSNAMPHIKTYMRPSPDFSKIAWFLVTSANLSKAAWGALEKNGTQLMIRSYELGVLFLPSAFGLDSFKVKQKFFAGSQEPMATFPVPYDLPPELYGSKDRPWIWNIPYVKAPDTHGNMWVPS
#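 Steps: enzyme plus compound, 15 min RT; add biotin/phosphotyrosine-FITC oligonucleotide (15 nM final), react 5 min; add donor/acceptor beads (10 ug/ml final), 10 min; read AlphaScreen. Tdp1 at 1 nM final.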
# IL1B secr inh: inflammasome signaling inhibition, IL-1 beta readout; AID 743279; THP-1 LPS/ATP IL-1B secretion, AlphaLISA, 16 h; active compounds read low; 360,000 compounds, 4.7% hits; activity change, % at 57.5 µM; in the data active = activity change below about -50%; inconclusive = mostly about -30% to -49%; note: % is set by controls: 0 for no effect and ±100 for the full control effect
#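 THP-1 cells pretreated 1 hr with compounds (up to 57.5 uM final), then stimulated with LPS (250 ng/mL final) plus ATP (1.25 mM final); secreted IL-1B measured by AlphaLISA after 16 hr, decreased signal indicating inhibition.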
# Starred values were filed as active, the others as inactive; ? = inconclusive; · = no result shown; [ ] = another dose, or the depositor's remark. An excerpt weighted towards active compounds, which were near 18% of everything screened. Unless noted, calls come from the whole dose curve; as a rule, active = well fitted curve in the direction sought with a large enough effect; inconclusive = small, poorly fitted or top-dose-only effect, or another doubt; inactive = no such curve, though single readings can be large; an effect the other way counts as inactive or inconclusive.
SMILES,TGFb SMAD3 inh,HepG2 viability,DT40 TDP1 CPT,DT40 TDP1 no CPT,TDP1 block,IL1B secr inh
COc1ccc(-c2cc(C(F)(F)F)nc(N3CCN(C)CC3)n2)cc1OC,7.6%,-23.8%,?,20.6µM*,3.8%,0.0
COc1cccc(-c2nn3c(=O)cc(CN4CCN(C(=O)/C=C/c5ccccc5)CC4)nc3s2)c1,-14.1%,1.6%,?,?,5.4%,·
CN(c1cc(Cl)c2c(c1)OCO2)c1cc2c(c3c1ccn3C)C1CCC2C1 (stereo unspecified),?,-73.0%,?,20.6µM*,·,51.8
COc1ccc(C2=CC(=O)C[C@H](c3ccc(OC)cc3)C2)cc1,-8.8%,-5.4%,-23.6%,?,-0.6%,-2.4
COc1ccc(-n2c(CCC(=O)O)ccc2-c2ccccc2)c(OC)c1,4.9%,-2.3%,-17.5%,-29.1%,·,·
CCC1CCCCN1CCCNC(=O)c1sc2nc(C)cc(C)c2c1-n1cccc1 (stereo unspecified),?,-18.1%,?,?,5.7%,·
Cc1cnc(Nc2nc3ccccc3o2)nc1C(=O)Nc1cccc(C(F)(F)F)c1,?,5.01µM*,23.1µM*,20.6µM*,7.0%,21.8
C=CC1CN(C(=O)OCC(Cl)(Cl)Cl)C2CC3c4ccc(OC)cc4NC3C3CC1C2CO3 (stereo unspecified),?,-28.4%,?,18.4µM*,·,-9.9
Cn1c(COc2ccccc2)nnc1SCC(=O)Nc1ccc(N2CCOCC2)cc1,14.5%,-10.6%,-12.9%,-11.6%,1.5%,0.0
CC1(c2cc(C(F)(F)F)n3nc(C(=O)O)cc3n2)CC1,0.2%,-0.9%,-0.9%,-12.5%,2.4%,19.2
Nc1nc2ccc([N+](=O)[O-])cc2s1,·,·,?,?,20.0%,·
CC(=O)c1cccc(Nc2nc(N3CCOCC3)nc(N3CCOCC3)n2)c1,-16.7%,-12.5%,?,?,2.0%,-19.9
COc1ccc(C(=O)CC(=O)c2ccc(OC)cc2)cc1,4.5%,-6.3%,1.8%,-11.9%,·,-3.6
CC1CCCN(CCOc2ccc3ccccc3c2Br)C1 (stereo unspecified),?,-96.8%,?,?,-5.1%,-215.8*
Brc1ccc(-c2ccc(/C=N/Nc3nc(N4CCOCC4)nc(N4CCOCC4)n3)o2)cc1,17.9%,-19.3%,?,10.3µM*,3.8%,?
CSc1nc(C)cc(Oc2ccccc2)n1,8.3%,-10.8%,3.1%,-15.8%,3.6%,-20.3
CC(C)(C)OC(=O)N[C@@H](C(=O)OC(C)(C)C)c1ccc2ccccc2c1,-9.8%,1.0%,?,23.1µM*,0.0%,14.7
COc1ccccc1NC(=O)C(=O)NCCC1CCCCN1S(=O)(=O)c1cccs1 (stereo unspecified),0.3%,-6.7%,29.1µM*,18.4µM*,0.4%,-16.8
C=CCN1C(c2cccc(C(F)(F)F)c2)=CS/C1=C(\C#N)c1nnc(N2CCOCC2)n1-c1ccccc1,-12.3%,-4.0%,23.1µM*,?,·,?
O=C1NC(Cc2ccc(O)cc2)c2nc3cc(F)ccc3c(=O)n2-c2cc3ccccc3cc21 (stereo unspecified),20µM*,-21.4%,?,7.31µM*,·,?
Cc1nnc(C)c2c(C)n(C(C)c3ccccc3)c(C)c12 (stereo unspecified),0.0%,-25.0%,16.4µM*,11.6µM*,6.1%,-11.8
COc1ccccc1NC(=O)Cn1c(=O)n(-c2ccc(C)cc2)c(=O)c2ccc(C(=O)NCc3ccco3)cc21,-17.0%,-1.9%,?,?,7.5%,·
Cc1ccc(S(=O)(=O)CCC(O)c2ccc(Cl)cc2)cc1 (stereo unspecified),-8.6%,-10.2%,-16.4%,5.1%,·,18.3
CC1CN(CCCCSc2ccc(Cl)cc2)CC(C)O1 (stereo unspecified),?,-19.2%,20.6µM*,?,·,-26.5
O=C(/C=C/c1cccs1)Nc1ccncc1,-15.5%,-68.2%,-7.9%,?,-5.6%,?
SMILES,TGFb SMAD3 inh,HepG2 viability,DT40 TDP1 CPT,DT40 TDP1 no CPT,TDP1 block,IL1B secr inh
CCCCC(=O)Nc1ccc(C)c(S(=O)(=O)N2CCCCCC2)c1,?,-19.5%,?,?,-2.1%,-63.6*
CN(C)CCNc1ncnc2c1ncn2[C@H]1CN(Cc2ccc(F)cc2)C[C@@H](CO)O1,20.2%,3.3%,-24.5%,-17.5%,·,-29.5
Cc1ncc2c(c1CNC(=O)c1ccc3c(c1)OCO3)CCN(C(=O)c1ccoc1)C2,·,·,1.6%[9.04 µM],-13.3%,·,·
CC(=O)Nc1ccc(NC(=O)CC2SC(=O)N(CC(=O)c3ccccc3)C2=O)cc1 (stereo unspecified),-4.8%,-2.6%,18.4µM*,20.6µM*,0.4%,-4.7
Fc1ccc(C2=NN(c3ccccc3)C(c3ccco3)C2)cc1 (stereo unspecified),?,-37.1%,-6.5%,-22.7%,?,-4.8
CS/C(=N/S(=O)(=O)c1ccc(C)cc1)c1ccccc1,-0.4%,-1.7%,16.7%,-3.1%,2.7%,-55.5*
COC(=O)Cn1c(C)c(/C=C/c2cc[n+](C)cc2)c2ccccc21,82.1%,-3.6%,?,16.4µM*,·,30.6
CCOC(=O)C1=C[C@@H](CC)N(S(=O)(=O)c2ccc(C)cc2)[C@H]1c1cccs1,?,-31.0%,14.6µM*,16.4µM*,·,-5.9
CN1CCN(c2nc(NCCOC34CC5CC(CC(C5)C3)C4)nc(OCC(F)(F)F)n2)CC1,13.3%,-4.5%,?,?,9.1%,-80.2*
CCn1c(O)c(/C=C2\C=Nc3ccccc32)sc1=Nc1ccccc1,0.1%,-10.6%,10.3µM*,11.6µM*,-5.0%,8.1
CCCNC(=O)C(=O)Nc1ccc2c(c1)N(S(=O)(=O)c1cccs1)CCC2,-0.5%,-32.4%,14.6µM*,23.1µM*,-0.9%,20.1
Cc1ccc(C(=O)Nc2cccc(C(F)(F)F)c2)cc1NC(=O)c1[nH]cnc1C(N)=O,?,-0.2%,7.6%,?,-2.3%,79.3
CC(C)C/C(O)=C/c1nc2cc(Cl)ccc2oc1=O,?,-1.5%,?,?,-0.6%,1.1
Cn1cc(-c2nc3cnc(N4CCNCC4)nc3n(C3CC3)c2=O)c2ccccc21,·,·,13µM*,5.8µM*,·,·
COCCN(CCOC)c1ncnc2c1c(-c1ccccc1)cn2-c1ccc(C)c(Cl)c1,?,-36.0%,?,?,-2.6%,·

# High-throughput results: PubChem BioAssay, National Center for Advancing Translational Sciences (NCATS)
